Experiments:
Conditions in all cases: concentration: 1 μM, replicates: in singlicate; n = 1
[1] = tested on: T1, ASK2
T1 construct: gene MAP3K6

[2] = tested on: AURKA
[3] = tested on: AURKB
[4] = tested on: AURKC
[5] = tested on: AXL
[6] = tested on: T2, BIKE
T2 construct: gene BMP2K

[7] = tested on: BLK
[8] = tested on: BMPR1A
[9] = tested on: BMPR1B
[10] = tested on: BMPR2
[11] = tested on: BMX
[12] = tested on: BRAF
[13] = tested on: T3, BRK
T3 construct: gene PTK6

[14] = tested on: BRSK1
[15] = tested on: BRSK2
[16] = tested on: BTK
[17] = tested on: BUB1
[18] = tested on: CAMK1B
[19] = tested on: CAMK1D
[20] = tested on: CAMK1G
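Note: KINOMEscan kinase panel screen.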

Row | SMILES | %Inh [1] [%] | %Inh [2] [%] | %Inh [3] [%] | %Inh [4] [%] | %Inh [5] [%] | %Inh [6] [%] | %Inh [7] [%] | %Inh [8] [%] | %Inh [9] [%] | %Inh [10] [%] | %Inh [11] [%] | %Inh [12] [%] | %Inh [13] [%] | %Inh [14] [%] | %Inh [15] [%] | %Inh [16] [%] | %Inh [17] [%] | %Inh [18] [%] | %Inh [19] [%] | %Inh [20] [%]
1 | Oc1cc(Nc2ccnc3cc(I)ccc23)ccc1F [GW552771] | 4 | 0 | 8 | 8 | 3 | 5 | 80 | 56 | 99.9 | 6 | 15 | 79 | 28 | 11 | 0 | 7 | 57 | 37 | 8 | 0
2 | CC(C)c1nc(-c2cccc(NS(=O)(=O)c3c(F)cccc3F)c2F)c(-c2ccnc(Nc3ccc(N4CCOCC4)nc3)n2)s1 [GSK2008607] | 3 | 93.6 | 91.8 | 53 | 97.5 | 24 | 99.7 | 53 | 98.5 | 0 | 99.2 | 99.9 | 88 | 49 | 75 | 95.3 | 98 | 67 | 94.3 | 42
3 | COc1cccc(C2=C(Nc3ccc(Cl)c(C(=O)O)c3)C(=O)NC2=O)c1 [SB-390769] | 100 | 0 | 39 | 23 | 3 | 16 | 10 | 0 | 0 | 100 | 0 | 13 | 38 | 0 | 0 | 25 | 44 | 28 | 0 | 0
4 | CC(=O)N1CCN(c2ccc(Nc3nccc(-c4sc(C(C)C)nc4-c4cccc(NS(=O)(=O)c5cccc(Cl)c5)c4)n3)cn2)CC1 [GSK1660437] | 2 | 0 | 0 | 10 | 68 | 24 | 91.4 | 0 | 97.1 | 0 | 56 | 99.3 | 91.8 | 0 | 2 | 36 | 91 | 0 | 12 | 0
5 | CNC(=O)c1ccccc1Nc1nc(Nc2ccc(N3CCOCC3)cc2)ncc1Cl.Cl [GSK1576028] | 16 | 100 | 99.9 | 100 | 100 | 100 | 99.7 | 28 | 100 | 53 | 91.4 | 72 | 94.6 | 78 | 92.4 | 96.9 | 96.7 | 39 | 54 | 30
6 | COc1cccc(NC(=O)NC2CCN(c3ccnc(Nc4cc(OC)c(OC)c(OC)c4)n3)C2)c1 (stereo not shown) [GSK1379763] | 11 | 75 | 55 | 89 | 13 | 78 | 0 | 0 | 0 | 8 | 2 | 5 | 0 | 0 | 0 | 0 | 18 | 35 | 4 | 17
7 | O=C(Nc1n[nH]c2nc(-c3ccc(O)cc3)ccc12)C1CC1 [SB-710363] | 12 | 11 | 47 | 0 | 37 | 32 | 12 | 8 | 34 | 16 | 22 | 0 | 0 | 26 | 11 | 0 | 0 | 0 | 0 | 4
8 | O=C(Nc1ccccc1F)NC1CCN(c2ccnc(Nc3ccc(F)cc3)n2)CC1 [GSK1379800] | 17 | 15 | 0 | 54 | 15 | 39 | 0 | 8 | 0 | 12 | 3 | 0 | 0 | 0 | 0 | 0 | 63 | 36 | 5 | 0
9 | COc1ccc(CNC(=O)NC2CCN(c3ccnc(Nc4ccc(F)cc4)n3)CC2)cc1 [GSK1379788] | 0 | 34 | 26 | 5 | 0 | 0 | 3 | 0 | 0 | 5 | 3 | 0 | 0 | 0 | 0 | 0 | 56 | 7 | 15 | 0
10 | Cl.Cl.NCC(C(=O)Nc1cc(Br)c(-c2ccnc3[nH]ccc23)s1)c1ccccc1 (stereo not shown) [GSK1269851] | 26 | 81 | 9 | 53 | 57 | 99.8 | 0 | 78 | 0 | 30 | 12 | 1 | 7 | 6 | 0 | 0 | 59 | 24 | 0 | 0
11 | c1ccc(-c2cnc3nccnn23)cc1 [AH20685] | 0 | 0 | 13 | 0 | 0 | 0 | 37 | 0 | 0 | 0 | 0 | 33 | 22 | 0 | 0 | 6 | 0 | 0 | 0 | 0
12 | CCn1c(-c2nonc2N)nc2c(C#CC(C)(C)O)nc(OC[C@H](N)c3ccccc3)cc21 [GSK943949] | 0 | 37 | 0 | 4 | 13 | 19 | 0 | 0 | 9 | 1 | 2 | 42 | 0 | 0 | 50 | 0 | 13 | 0 | 10 | 0
13 | COC(=O)Nc1nc2cc(Oc3ccc(NC(=O)Nc4cc(C(F)(F)F)ccc4F)cn3)ccc2[nH]1.Cl.Cl [GW681170] | 0 | 78 | 40 | 52 | 98.3 | 1 | 31 | 0 | 0 | 10 | 5 | 73 | 0 | 0 | 0 | 0 | 3 | 28 | 12 | 44
14 | COc1cc2c(cc1OCCN1CCNCC1)ncc1c3ccc(C#N)cc3[nH]c21 | 16 | 21 | 65 | 9 | 32 | 97.8 | 0 | 12 | 22 | 19 | 17 | 28 | 0 | 25 | 0 | 2 | 99 | 28 | 30 | 14
15 | CN1CCN(Cc2cccc(-c3ccc4c(Nc5ccc(Oc6ccccc6)cc5)ccnc4c3)c2)CC1 [GW578342] | 0 | 6 | 0 | 9 | 17 | 1 | 94.8 | 0 | 0 | 8 | 20 | 0 | 90.2 | 0 | 1 | 90.8 | 35 | 10 | 7 | 0
16 | CCS(=O)(=O)c1ccc(OC)c(Nc2nccc(-c3c(-c4cccc(NC(=O)c5c(F)cccc5F)c4)nn4ncccc34)n2)c1 [GSK326180] | 9 | 15 | 25 | 60 | 9 | 40 | 36 | 0 | 0 | 4 | 0 | 90 | 93.5 | 0 | 0 | 15 | 28 | 33 | 12 | 7
17 | CN1CCN(CCCNc2nccc(-c3c(-c4ccc(F)cc4)nn4cc(C(F)(F)F)ccc34)n2)CC1 [GW621581] | 0 | 0 | 11 | 0 | 10 | 11 | 50 | 0 | 0 | 0 | 0 | 41 | 9 | 2 | 1 | 0 | 26 | 5 | 11 | 0
18 | Cc1cccc(NC(=O)Nc2ccc(Oc3ncnc4ccn(C)c34)cc2)c1 | 0 | 0 | 94.9 | 85 | 44 | 10 | 0 | 0 | 0 | 0 | 0 | 0 | 0 | 0 | 0 | 91.6 | 0 | 14 | 6 | 0
19 | CSc1cccc2c(-c3ccncn3)c(-c3ccc(F)cc3)nn12 [GW514786] | 29 | 8 | 15 | 7 | 11 | 8 | 19 | 10 | 0 | 11 | 14 | 13 | 9 | 14 | 0 | 11 | 89 | 0 | 7 | 0
20 | COCCOCCOc1cc2ncc3c4ccc(C#N)cc4[nH]c3c2cc1OC | 0 | 51 | 83 | 62 | 44 | 100 | 21 | 0 | 0 | 0 | 35 | 0 | 18 | 0 | 12 | 0 | 96.7 | 14 | 25 | 1

Source: publication PMC5540273 (PLoS ONE, 2017)
